The text below walks through data of PubChem BioAssay (EPA / NIEHS).

The structures appear in SMILES notation. Records with an inconclusive call do not appear. Activity calls are given as the source filed them. Rule for the calls, unless noted: active = hit-call score of the fitted dose curve at least 0.9, where 1 is the maximum; inactive = score below 0.9.

Assay [1] can be described thus: TAMU_PeakParms_SingleDonor1434_Chronotropy: Texas A&M University (TAMU) 1.5-hr Human Induced Pluripotent Stem Cell (iPSC)-derived Cardiomyocytes Calcium (Ca+2) Flux Assay for Cardiotoxicity: Chronotropy (changes in peak frequency) (AID 2284217). Conditions: actives raise or lower the signal. The procedure, abridged: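 Using fluorescent Ca2+ flux, average beats per second are measured in human iPSC-derived cardiomyocytes treated 90 min (0.5% DMSO vehicle, 0.2–100 uM). Non-beating data points are removed; activity is modeled in both directions relative to DMSO controls.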

A short description of assay [2]: CCTE_Mundy_HCI_hNP1_Pro_ResponderAvgInten: CCTE's Proliferation Assay in human neuroprogenitor cells, Mundy Lab (AID 2284224; active = hit-call score of the fitted dose curve at least 0.9, where 1 is the maximum;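 note: human neural progenitor cells hNP1 derived from WA09 embryonic stem cells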). The essentials:
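Human neuroprogenitors (hNP1, WA09 lineage) receive test chemical after 40 to 44 hours of attachment. A four-hour BrdU pulse begins twenty hours later, followed by fixation and high content imaging; signal is referenced to DMSO controls.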

For the compound `O=C(O)CCCC[C@@H]1SC[C@@H]2NC(=O)N[C@@H]21`, the outcome in assay [1] was inactive.

The AC50 is the concentration giving half of the maximal activity seen. `c1ccc2c(c1)ccc1cc3c(ccc4ccccc43)cc12`: the concentration at half-maximal activity (AC50) in assay [1] was 50 µM (active). Take `Nc1ncn([C@@H]2O[C@H](CO)[C@@H](O)[C@H]2O)c(=O)n1`: in assay [2], the AC50 was 8.32 µM (active). As for `N[C@H]1C(O)O[C@H](CO)[C@H](O)[C@@H]1O` (some centres undefined), in assay [2], the compound was classed as inactive.
